Screen size: about 5,500 compounds; about 2,000 (36%) were called active. Not shown: some 18% with an inconclusive outcome. Cut-off read from the data, not from the text of the source: active = normalized growth mostly below about 0.91 (no sharp cut-off); inconclusive = no clear call, values can overlap the other calls; inactive = mostly above about 0.92. The list shows a part of the results.
Assay: chemical genetic growth profiling, strain panel (AID 1159580);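 note: tested at 20 µM; growth read once vehicle control cultures reached saturation at 30 °C; 1 = growth at the plate median or of vehicle wells; lower values mean less growth of the strain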
Details: growth OD
[1] = S. cerevisiae deletion strains, locus YAL013W, strain DEP1, active compounds read low

Measured: normalized growth

CCOC(=O)C12CC1/C(=N\O)c1ccccc1O2 (centres undefined)
inactive: [1] 0.998 | S. cerevisiae deletion strains, locus YAL040C, strain CLN3, active compounds read low 1.05 | S. cerevisiae deletion strains, locus YCL061C, strain MRC1 (second series), active compounds read low 0.995 | S. cerevisiae deletion strains, locus YER002W, strain NOP16, active compounds read low 1.02 | S. cerevisiae deletion strains, locus YGR229C, strain SMI1, active compounds read low 0.991 | S. cerevisiae deletion strains, locus YNL153C, strain GIM3, active compounds read low 1.02 | S. cerevisiae deletion strains, locus YNL175C, strain NOP13, active compounds read low 1.02 | S. cerevisiae deletion strains, locus YNL197C, strain WHI3, active compounds read low 1.02 | S. cerevisiae deletion strains, locus YNL224C, strain SQS1, active compounds read low 1 | S. cerevisiae deletion strains, locus YOR083W, strain WHI5 (second series), active compounds read low 1.02

CCOC(=O)C1(O)Oc2cc(OC)cc(OC)c2C(=O)C1c1ccccc1 (centres undefined)
inactive: [1] 0.969 | S. cerevisiae deletion strains, locus YBR229C, strain ROT2, active compounds read low 1.01 | S. cerevisiae deletion strains, locus YCL029C, strain bik1, active compounds read low 0.996 | S. cerevisiae deletion strains, locus YDL035C, strain GPR1, active compounds read low 0.984 | S. cerevisiae deletion strains, locus YDL074C, strain BRE1, active compounds read low 0.947 | S. cerevisiae deletion strains, locus YDL101C, strain DUN1, active compounds read low 1 | S. cerevisiae deletion strains, locus YDL134C, strain PPH21, active compounds read low 0.986 | S. cerevisiae deletion strains, locus YDL185W, strain tfp1, active compounds read low 1 | S. cerevisiae deletion strains, locus YDL192W, strain arf1, active compounds read low 0.982 | S. cerevisiae deletion strains, locus YDR101C, strain arx1, active compounds read low 0.984 | S. cerevisiae deletion strains, locus YDR162C, strain NBP2, active compounds read low 1 | S. cerevisiae deletion strains, locus YDR318W, strain mcm21, active compounds read low 0.979 | S. cerevisiae deletion strains, locus YDR388W, active compounds read low 0.976 | S. cerevisiae deletion strains, locus YDR502C, strain sam2, active compounds read low 0.932 | S. cerevisiae deletion strains, locus YEL061C, strain CIN8, active compounds read low 0.996 | S. cerevisiae deletion strains, locus YER110C, active compounds read low 0.977 | S. cerevisiae deletion strains, locus YER155C, strain BEM2, active compounds read low 0.978 | S. cerevisiae deletion strains, locus YER167W, strain BCK2, active compounds read low 1 | S. cerevisiae deletion strains, locus YGL078C, strain dbp3, active compounds read low 0.993 | S. cerevisiae deletion strains, locus YGL086W, strain mad1, active compounds read low 0.97 | S. cerevisiae deletion strains, locus YGL248W, strain PDE1, active compounds read low 0.99 | S. cerevisiae deletion strains, locus YGR135W, strain pre9, active compounds read low 0.925 | S. cerevisiae deletion strains, locus YGR252W, strain gcn5, active compounds read low 0.815 | S. cerevisiae deletion strains, locus YHR079C, strain IRE1 (second series), active compounds read low 0.974 | S. cerevisiae deletion strains, locus YHR094C, strain hxt1, active compounds read low 0.981 | S. cerevisiae deletion strains, locus YHR129C, strain ARP1, active compounds read low 0.993 | S. cerevisiae deletion strains, locus YHR200W, strain rpn10, active compounds read low 0.959 | S. cerevisiae deletion strains, locus YIL066C, strain RNR3, active compounds read low 1 | S. cerevisiae deletion strains, locus YIL073C, strain SPO22, active compounds read low 0.968 | S. cerevisiae deletion strains, locus YIL125W, strain kgd1, active compounds read low 0.989 | S. cerevisiae deletion strains, locus YIR030C, strain dcg1, active compounds read low 0.983 | S. cerevisiae deletion strains, locus YJL095W, strain BCK1, active compounds read low 0.97 | S. cerevisiae deletion strains, locus YJL134W, strain LCB3, active compounds read low 1 | S. cerevisiae deletion strains, locus YJL168C, strain set2, active compounds read low 0.977 | S. cerevisiae deletion strains, locus YJL187C, strain SWE1 (second series), active compounds read low 0.971 | S. cerevisiae deletion strains, locus YJR043C, strain POL32, active compounds read low 0.967 | S. cerevisiae deletion strains, locus YKL009W, strain mrt4, active compounds read low 0.985 | S. cerevisiae deletion strains, locus YKL068W, active compounds read low 1 | S. cerevisiae deletion strains, locus YKL085W, strain MDH1 (second series), active compounds read low 1.01 | S. cerevisiae deletion strains, locus YKL085W, strain MDH1, active compounds read low 1.01 | S. cerevisiae deletion strains, locus YKR001C, strain vps1, active compounds read low 0.97 | S. cerevisiae deletion strains, locus YLR039C, strain RIC1, active compounds read low 1.03 | S. cerevisiae deletion strains, locus YLR058C, strain SHM2, active compounds read low 1 | S. cerevisiae deletion strains, locus YLR102C, strain apc9, active compounds read low 0.976 | S. cerevisiae deletion strains, locus YLR262C, strain YPT6, active compounds read low 1.03 | S. cerevisiae deletion strains, locus YLR268W, strain sec22, active compounds read low 0.973 | S. cerevisiae deletion strains, locus YLR371W, strain rom2, active compounds read low 0.997 | S. cerevisiae deletion strains, locus YLR418C, strain cdc73, active compounds read low 0.906 | S. cerevisiae deletion strains, locus YML016C, strain PPZ1, active compounds read low 0.998 | S. cerevisiae deletion strains, locus YML032C, strain rad52, active compounds read low 0.97 | S. cerevisiae deletion strains, locus YML124C, strain tub3, active compounds read low 0.977 | S. cerevisiae deletion strains, locus YMR078C, strain ctf18, active compounds read low 0.979 | S. cerevisiae deletion strains, locus YMR223W, strain ubp8, active compounds read low 0.951 | S. cerevisiae deletion strains, locus YMR263W, strain SAP30, active compounds read low 0.987 | S. cerevisiae deletion strains, locus YMR307W, strain GAS1, active compounds read low 0.979 | S. cerevisiae deletion strains, locus YNL067W, strain RPL9B, active compounds read low 0.983 | S. cerevisiae deletion strains, locus YNL233W, strain BNI4, active compounds read low 0.955 | S. cerevisiae deletion strains, locus YNL250W, strain rad50, active compounds read low 0.979 | S. cerevisiae deletion strains, locus YNL271C, strain bni1, active compounds read low 0.999 | S. cerevisiae deletion strains, locus YNL298W, strain CLA4, active compounds read low 1.02 | S. cerevisiae deletion strains, locus YNL307C, strain MCK1, active compounds read low 0.961 | S. cerevisiae deletion strains, locus YNL322C, strain KRE1, active compounds read low 0.991 | S. cerevisiae deletion strains, locus YNR052C, strain pop2, active compounds read low 0.989 | S. cerevisiae deletion strains, locus YOL006C, strain TOP1, active compounds read low 0.893 | S. cerevisiae deletion strains, locus YOL012C, strain htz1 1.08 | S. cerevisiae deletion strains, locus YOL147C, strain pex11, active compounds read low 0.973 | S. cerevisiae deletion strains, locus YOR061W, strain CKA2, active compounds read low 1.01 | S. cerevisiae deletion strains, locus YOR069W, strain VPS5, active compounds read low 0.999 | S. cerevisiae deletion strains, locus YOR136W, strain idh2, active compounds read low 0.981 | S. cerevisiae deletion strains, locus YOR144C, strain elg1, active compounds read low 0.988 | S. cerevisiae deletion strains, locus YOR184W, strain ser1, active compounds read low 0.978 | S. cerevisiae deletion strains, locus YOR316C, strain cot1, active compounds read low 0.98 | S. cerevisiae deletion strains, locus YPR119W, strain clb2, active compounds read low 0.96 | S. cerevisiae deletion strains, locus YPR141C, strain kar3, active compounds read low 0.99 | S. cerevisiae deletion strains, locus YPR163C, strain tif3, active compounds read low 0.984 | S. cerevisiae deletion strains, locus YPR167C, strain met16, active compounds read low 0.961 | S. cerevisiae deletion strains, strain wtn01, active compounds read low 0.973 | S. cerevisiae strains, strain wild type, active compounds read low 0.99
active: S. cerevisiae deletion strains, locus YBR021W, strain FUR4, active compounds read low 0.837
